# Experimental data taken from PubChem BioAssay AID686935 (National Center for Advancing Translational Sciences (NCATS), 2013).
# Inconclusive results are not listed. A number with no mark means an inactive call. Calls of active or inactive are those of the source. The call rests on the fitted dose curve; in most records, active means well fitted curve in the direction sought with a large enough effect; inconclusive means small, poorly fitted or top-dose-only effect, or another doubt; inactive means no such curve, though single readings can be large or run the other way.
# Test: qHTS Assay for Lipid Storage Modulators: CytotoxicityAssay against Probe and Analogs
# Settings: 3T3-L1 adipocytes cytotoxicity, imaging cell count; series mostly up to 20 µM; activity change, negative = cytotoxicity: at the top concentration
# Excerpt: Storing lipids as a reservoir for energy or the anabolism of elementary metabolites is a common feature of probably all cells and is conserved from bacteria to humans. The universal cellular lipid storage organelle is the so-called lipid storage droplet (LD). Although ubiquitous, LDs share a simple structure composed of a hydrophobic core that harbors the storage lipids, which is shielded by a droplet-specific phospholipid monolayer to which proteins are attached. The current model of LD biogenesis involves an incorporation of the lipid core into the membrane leaflets of the endoplasmic reticulum (ER) followed by a subsequent budding-like maturation of a LD, which ultimately pinches off. Once released, LD volume can increase by localized lipogenesis or fusion of existing droplets. Storage lipids are re-mobilized enzymatically by lipase activity. Lipase regulation in the adipocyte is heavily studied and involves multiple components including catecholamine signaling, the LD-associated proteins Perilipin and comparative gene identification-58 (CGI-58) and at least two lipases named hormone sensitive lipase (HSL) and adipocyte triglyceride lipase (ATGL). LD regulation outside of the adipocyte is poorly understood and only few components are known. However, there is an urgent need to learn more about ectopic fat depots as mislocalized storage of lipids, for example in the liver or muscle, is an eminent health problem associated with insulin resistance or the metabolic syndrome. We developed a laser-scanning cytometer assay to enable 1,536-well screening and combined the results of the small molecules screen with an RNAi database based on lipid storage. In this assay we tested analogs of the probe in a cytotoxicity assay. NIH Molecular Libraries Probe Production Centers Network [MLPCN] NIH Chemical Genomics Center [NCGC] MLPCN Grant: MH085686 Assay Submitter (PI): Mathias Beller, Max-Planck-Institut fur Biophysikalische Chemie
# 3T3-L1 cells were obtained from ATCC (CL-173). Pre-adipocyte medium (PM-1),differentiation medium (DM-2) and after adipocyte medium (AM-1) were purchased from Zen-Bio (# PM-1-L1, DM-2-L1, AM-1-L1). […] of PM-1containing 3,000 cells was dispensed into each well of a 96-well plate (Corning, #3340), and the assay plates were incubated at 37 °C, 95% humidity and 5% CO2 for 3-5 days. The differentiation of pre-adipocyte to adipocyte was induced by removing the pre-adipocyte medium and replacing with […] of differentiation medium. […] of compounds at different concentrations dissolved in differentiation medium were added to the assay plates, along with medium exchange for differentiation to test their effects on adipocyte differentiation. The final DMSO concentration was 0.5%. Triacsin C (Sigma-Aldrich T-4540), an inhibitor of long-chain fatty acyl CoA synthetase that blocks synthesis of triglycerides, was used as a positive control for lipid under-storage. After 3 days, differentiation medium was replaced with 200ul of adipocyte maintenance medium and assay plates were incubated for 4 days. Cells were then fixed using4% of paraformaldehyde in PBS for 30 minutes at room temperature, washed 3 times with PBS buffer. Finally, the cells were stained using […] of PBS containing BODIPY lipid dye 493/530 (1:2000 -, Life Technologies, # D-3922), Hoechst 33342 (1:1000, Life Technologies, #H3570) and CellMask deep red dye (1:10,000 , Life Technologies, #H32721). Images were acquired using InCell 2000 (GE), number of cells, number of lipids, size of lipids and cells were analysis using GE Investigator software.
SMILES,"activity change, negative = cytotoxicity [%]",Potency
CCOc1ccc(CCNC(=O)c2cc3sccc3n2C)cc1OCC,17.7,–
CCOc1ccc(CCNC(=O)c2cc3ccccc3o2)cc1OCC,21.8,–
CCOC(=O)C1CCN(C(=O)C(C)(C)NC(=O)Nc2ccc(-c3ccccc3)cc2)CC1,20.7,–
CCOc1ccc(CCNC(=O)c2cc3sccc3n2Cc2ccccc2)cc1OCC,-8.87,–
CCOc1ccc(CCNC(=O)c2cccc(C(=O)c3ccccc3)c2)cc1OCC,-9.68,–
CC(C)Oc1ccc(CCNC(=O)c2cc3sccc3n2Cc2ccccc2)cc1OC(C)C,8.18,–
CCn1c(C(=O)NCCc2ccc(OC)cc2)cc2sccc21,28.8,–
CCOc1cc(CCNC(=O)c2cc3sccc3n2Cc2ccccc2)cc(F)c1OCC,–,7.08 µM (active)
CCOc1ccc(CCNC(=O)c2ccnn2Cc2cccc(C)c2)cc1OCC,6.45,–
CCOc1ccc(CCNC(=O)c2cc3sccc3n2Cc2ccccn2)cc1OCC,1.82,–
CCOc1ccc(CCNC(=O)c2cc3sccc3n2Cc2ccncc2)cc1OCC,-7.21,–
CCOc1cc(F)c(CCNC(=O)c2cc3sccc3n2Cc2ccccc2)cc1OCC,7.21,–
